Screening results (PubChem BioAssay)
A selection: hits, their analogues and other compounds. The true share with any hit is near 14%.
HCMV antiviral: blocks human cytomegalovirus replication; HFF cells, HCMV-luciferase reporter, 72 h; hits give low values; activity change, negative = inhibition, % at 57.5 µM; actives 4.5% (n = 410,000); in the data active = activity change below about -60%; inconclusive = no clear call, values can overlap the other calls; inactive = above about -39%
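Two-dose cell screen: HFF monolayers treated with compounds and infected with luciferase-expressing HCMV at 1 PFU/cell, 72 h at 37C, then lysed for luciferase measurement.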
Pf growth 96h: P. falciparum growth inhibition at 96 hour, primary screen for plastid delayed-death inhibitors; Potency, µM (highest dose often 28.7 µM), without a hit: top-dose activity change, negative = inhibition, most hits filed as inhibitors; P. falciparum luciferase reporter growth, 96 h; AID 504834; actives 6.9% (n = 320,000); also: potency is read from the fitted curve at half-maximal effect
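Erythrocytes infected with luciferase-expressing P. falciparum were dispensed at 2% hematocrit and 0.05% parasitemia (final), then incubated with compounds 96 hours at 37 C in 5% CO2. Luminescence after detection reagent addition reported growth.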
Pf growth 48h: P. falciparum growth inhibition at 48 hours (one generation); P. falciparum luciferase growth in erythrocytes, 48 h; Potency, µM (titrated, usually from 28.7 µM), for inactives: at the top dose activity change, negative = inhibition, usual class: inhibitors; actives 5.9% (n = 310,000); AID 504832; also: potency is read from the fitted curve at half-maximal effect
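Luciferase-expressing parasites in RBCs, 2% Hct / 0.1% parasitemia final; RPMI 1640 + 0.5% Albumax; 37 C, 5% CO2, one generation; luminescence read-out, lower signal = inhibition.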
Giardia FBPA inh: Giardia lamblia aldolase inhibition. A8B2U2. purified Giardia FBPA. Potency, µM (titrated, usually from 59.6 µM), without a hit: at the highest dose activity, negative = inhibition, actives largely listed as inhibitors. actives 0.71% (n = 290,000). AID 2451; also: potency is read from the fitted curve at half-maximal effect; nearly all actives have a fitted effect of over 55% in size
Target sequence (A8B2U2 whole entry, looked up): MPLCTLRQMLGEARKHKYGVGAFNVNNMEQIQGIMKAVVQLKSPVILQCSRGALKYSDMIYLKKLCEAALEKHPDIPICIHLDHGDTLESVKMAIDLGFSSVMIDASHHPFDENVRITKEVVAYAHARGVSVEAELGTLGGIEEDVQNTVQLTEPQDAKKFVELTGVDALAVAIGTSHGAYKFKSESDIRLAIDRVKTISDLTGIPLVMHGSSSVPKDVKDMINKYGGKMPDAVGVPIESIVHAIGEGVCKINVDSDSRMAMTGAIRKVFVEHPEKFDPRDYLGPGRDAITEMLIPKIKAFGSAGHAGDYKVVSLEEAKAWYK
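40 nM FBPA preincubated 10 min at RT with compound (up to 57.5 uM final), then substrate plus GAPDH/TPI/NAD/arsenate coupling and diaphorase/resazurin added. Fluorescence read after 20 min at RT, 525/598 nm.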
Sm TGR block: inhibitors of Schistosoma mansoni thioredoxin glutathione reductase | Q962Y6 | purified TGR, DTNB reduction, TNB absorbance 405 nm | Potency, µM (series often up to 114 µM), for the others: top-dose activity change, negative = inhibition, actives largely listed as inhibitors | actives 3% (n = 360,000); also: potency is read from the fitted curve at half-maximal effect; nearly all actives have a fitted effect of over 60% in size
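First, TGR (20 nM dispensed) and NADPH were mixed with compound. Second, a 15 min room-temperature incubation followed. Third, further NADPH and then DTNB were added to start the reaction. Finally, TNB absorbance was monitored kinetically.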
Numbers without * were called inactive; [ ] = remark or other dose. Unless noted, calls follow the shape of the dose curve; as a rule, active = well fitted curve in the direction sought with a large enough effect; inconclusive = small, poorly fitted or top-dose-only effect, or another doubt; inactive = no such curve, though single readings can be large; an effect the other way counts as inactive or inconclusive. % is scaled to controls: 0 for no effect and ±100 for the full control effect.

Results for Cc1ccc(CNC(=O)c2c(-c3ccccc3Cl)noc2C)cc1 ?
HCMV antiviral: inconclusive; Pf growth 96h: -27%; Pf growth 48h: 22%; Giardia FBPA inh: -3%; Sm TGR block: -27%

Results for COc1ccc(OC)c(NC(=O)C(C)OC(=O)c2cc3ccccc3[nH]2)c1 (centres undefined) ?
HCMV antiviral: -3

What do the screens show for `Cc1ccc(S(=O)(=O)N2CCN(C(=O)COC(=O)C3CCC3)CC2)c(C)c1`?
HCMV antiviral: 6; Pf growth 96h: 23%; Pf growth 48h: 7%; Sm TGR block: -16%

What do the screens show for `O=C(CN(C(=O)CCC(=O)Nc1ccccn1)c1cccc(F)c1)NCc1ccco1`?
HCMV antiviral: -17; Pf growth 96h: 11%; Pf growth 48h: -7%; Giardia FBPA inh: -5%; Sm TGR block: -9%

What do the screens show for `Oc1ccc2c3c1O[C@H]1c4[nH]c5ccccc5c4C[C@@]4(O)C(C2)N(CC2CC2)CC[C@]314`?
Giardia FBPA inh: -12%; Sm TGR block: 18µM*

How did COc1cc(CN2CCNC(=O)C2CC(=O)NC2CCC2)cc(OC)c1 (centres undefined) do in these assays?
HCMV antiviral: -16; Pf growth 96h: inconclusive; Pf growth 48h: 9%; Sm TGR block: inconclusive

How did Cc1ccc([N+](=O)[O-])cc1S(=O)(=O)N1CCN(C)CC1 do in these assays?
HCMV antiviral: -19; Pf growth 96h: -3%; Pf growth 48h: 21%; Giardia FBPA inh: 1%

What do the screens show for `O=C(CCC1CCCCC1)NCCS(=O)(=O)N1CCN(c2ccc(F)cc2)CC1`?
HCMV antiviral: -28; Pf growth 96h: inconclusive; Pf growth 48h: inconclusive; Sm TGR block: 3%

How did COc1ccc2[nH]c3c(N4CC(C)OC(C)C4)ncnc3c2c1 (centres undefined) do in these assays?
HCMV antiviral: inconclusive; Pf growth 96h: inconclusive; Giardia FBPA inh: -21%; Sm TGR block: -2%

How did COCCN(C(=O)CCC(=O)Nc1cc(C)on1)C(C(=O)NC1CCCC1)c1ccc(C(C)C)cc1 (centres undefined) do in these assays?
HCMV antiviral: 11; Pf growth 96h: inconclusive; Pf growth 48h: inconclusive; Giardia FBPA inh: 6%; Sm TGR block: -4%

How did N/C(=N\OC(=O)C(c1ccccc1)c1ccccc1)c1cccnc1 do in these assays?
HCMV antiviral: 0; Pf growth 96h: 10µM*; Pf growth 48h: inconclusive; Giardia FBPA inh: -2%; Sm TGR block: 7%

What do the screens show for `Nc1nc(=O)n(C2OC(CO)C(O)C2O)cc1Cl` (centres undefined)?
Giardia FBPA inh: 2%

What do the screens show for `COc1ccccc1NC(=O)COc1ccc(Br)cc1CNC1CCCC1`?
HCMV antiviral: -18; Pf growth 96h: 7%; Pf growth 48h: 12µM*; Giardia FBPA inh: 0%; Sm TGR block: 8%

Results for CC1CCN(Cc2c(C(=O)N/N=C/c3cc(Br)ccc3O)nnn2-c2nonc2N)CC1 ?
HCMV antiviral: -102*; Pf growth 96h: inconclusive; Pf growth 48h: inconclusive; Giardia FBPA inh: 16%; Sm TGR block: 2%

Results for COc1ccccc1N1CCN(CC(O)c2c(C)[nH]c3ccccc23)CC1 (centres undefined) ?
HCMV antiviral: inconclusive; Pf growth 96h: 1%; Pf growth 48h: -12%; Giardia FBPA inh: -3%; Sm TGR block: 16µM*

Results for CO[C@@H]1COC(=O)[C@H](C)NC(=O)C/C=C\[C@@H](C)[C@@H](NS(=O)(=O)c2ccc(C)cc2)COC(=O)C/C=C\[C@@H]1C ?
Giardia FBPA inh: 5%[12.9 µM]

What do the screens show for `CC(=O)c1sc(NC(=O)COc2ccc([N+](=O)[O-])cc2)nc1C`?
HCMV antiviral: -24; Pf growth 96h: 15µM*; Pf growth 48h: 16%; Giardia FBPA inh: 4%; Sm TGR block: -6%

What do the screens show for `COc1ccc(C2CC(=O)C3=C(C2)Nc2ncnn2C3c2ccccc2C)c(OC)c1` (centres undefined)?
HCMV antiviral: -3; Pf growth 96h: 8.3µM*; Pf growth 48h: 7.4µM*; Giardia FBPA inh: 5%; Sm TGR block: -2%

Results for CC(=O)c1c(C)[nH]c(C(=O)Nc2ccc(C)c(S(=O)(=O)N(C)C)c2)c1C ?
HCMV antiviral: 308; Pf growth 96h: -7%; Pf growth 48h: 233%; Giardia FBPA inh: -9%; Sm TGR block: 0%

How did CCOC(=O)N1CCC(NC(=O)C2CCCN(Cc3nc(-c4cccc(Cl)c4)oc3C)C2)CC1 (centres undefined) do in these assays?
HCMV antiviral: -67*; Pf growth 96h: inconclusive; Giardia FBPA inh: 0%; Sm TGR block: -6%

What do the screens show for `CC(C)=CCCC(C)CN1CCC(N2CCC(C(=O)NC(C)C)CC2)CC1` (centres undefined)?
HCMV antiviral: -30; Pf growth 96h: inconclusive; Pf growth 48h: 5.2µM*; Giardia FBPA inh: 0%; Sm TGR block: -4%

What do the screens show for `COc1ccc2cc(C3c4cc(OC)c(OC)cc4CCN3C(=O)c3ccco3)c(=O)[nH]c2c1` (centres undefined)?
HCMV antiviral: 156; Pf growth 96h: 26%; Pf growth 48h: 5.2µM*; Sm TGR block: -12%

How did O=C(N/N=C/c1ccc([N+](=O)[O-])o1)c1ccc2c(c1)OCO2 do in these assays?
HCMV antiviral: -96*; Pf growth 96h: inconclusive; Pf growth 48h: inconclusive; Giardia FBPA inh: -8%; Sm TGR block: inconclusive

What do the screens show for `COCCn1c(=O)c(-c2cccc(C#N)c2)nc2cnc(N3CCN(C)CC3)nc21`?
Giardia FBPA inh: 0%

How did COc1ccc(N2CCN(C(c3cccs3)C(C)NC(=O)C(=O)N3CCCCC3)CC2)cc1 (centres undefined) do in these assays?
HCMV antiviral: 0; Pf growth 96h: 12µM*; Pf growth 48h: inconclusive; Giardia FBPA inh: 11%; Sm TGR block: -8%

How did CCOc1ccc(CNC(=O)CSc2nnc(C)c3c(C)n(-c4ccccc4)nc23)cc1 do in these assays?
HCMV antiviral: inconclusive; Sm TGR block: -4%

What do the screens show for `COc1cc(/C=C2/SC(=Nc3ccc(O)cc3)NC2=O)ccc1O`?
HCMV antiviral: -77*; Pf growth 96h: inconclusive; Pf growth 48h: inconclusive; Giardia FBPA inh: 0%; Sm TGR block: -23%

How did C/C=C\C=C/C(=O)Nc1cccc(C2=NOC3(C2)C[C@@H](C(N)=O)N(C(=O)[C@H]2CCC(=O)N2)C3)c1 (some centres undefined) do in these assays?
Pf growth 96h: 81%; Pf growth 48h: 46%; Giardia FBPA inh: 0%; Sm TGR block: 3.5µM*

How did CC#CCc1cc2ccccc2c(=O)o1 do in these assays?
HCMV antiviral: 7; Pf growth 96h: inconclusive; Pf growth 48h: 35%; Giardia FBPA inh: 6%; Sm TGR block: 4µM*

Results for Cc1cc(/C([O-])=C(/C(=S)Nc2ccc(F)cc2)[n+]2ccccc2)c(C)n1-c1ccc(F)cc1 ?
HCMV antiviral: 13; Pf growth 96h: inconclusive; Pf growth 48h: 19%; Giardia FBPA inh: -24%; Sm TGR block: 0%

Results for CCCCn1c(N)c(N(CCOC)C(=O)C2CCN(S(=O)(=O)c3ccc(C)cc3)CC2)c(=O)[nH]c1=O ?
HCMV antiviral: -20; Pf growth 96h: -11%; Pf growth 48h: 9%; Sm TGR block: -17%

Results for CCOc1ccc(NC(=O)CSc2ccc(-c3ccccn3)nn2)cc1 ?
HCMV antiviral: -27; Pf growth 96h: inconclusive; Pf growth 48h: inconclusive; Giardia FBPA inh: 5%; Sm TGR block: -12%
